# Laboratory results published in PubChem BioAssay AID651820 (National Center for Advancing Translational Sciences (NCATS), 2012).
# In all, about 340,000 compounds went through this assay and about 12,000 (3.5%) were called active. Roughly 18% stayed inconclusive and do not appear here. The sample as a whole holds a higher share of actives than the screen did. A number with no mark means an inactive call. The call rests on the fitted dose curve; in most records, active means well fitted inhibition curve with a large enough effect; inconclusive means small, poorly fitted or top-dose-only effect, or another doubt; inactive means no such curve, though single readings can be large or run the other way.
# Test: qHTS Assay for Inhibitors of Hepatitis C Virus (HCV)
# Details: Huh7.5.1 HCVcc-Cre infection, luciferase reporter, 44 h; series mostly up to 41.8 µM; activity change, negative = inhibition: at the top concentration
# In short: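 Seed cells (1,000/well) for 4 h; treat with compound and infect with HCVcc-Cre, moi about 0.5. Incubate 44 h, then detect luciferase activity.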
# On the % scale 0 is the no-effect control and ±100 the full control effect; potency means the concentration at half of the fitted maximal effect.
SMILES,Potency,"activity change, negative = inhibition"
Cc1oc2c(c1C(=O)N1CCOCC1)C(=O)c1ccccc1C2=O,5.62 µM (active),–
O=C(CCNS(=O)(=O)c1ccc(Br)cc1)NCC1CCCO1 (centres undefined),–,9.8%
COc1ccc2[nH]c3c(c2c1)CCN1C(=O)C(CC(=O)NCCCN(C)C)C[C@H](C(=O)N2CCOCC2)[C@@]31CCC1CCCC1 (some centres undefined),–,-0.0933%
O=C(CSc1c2c(nc3ccc(Cl)cc13)CCCC2)NCc1ccco1,–,-25.9%
CCOC(=O)[C@H]1[C@H]2COc3ccccc3[C@@H]2N2C(=O)CN(Cc3ccccc3)C(=O)[C@@]12C,–,1.73%
CC(=O)Nc1ccc(NC(=O)COc2ncnc3ccccc23)cc1,–,25.3%
COc1ccccc1CNC(=O)COn1nnc2ccc(S(=O)(=O)N3CCOCC3)cc21,–,-9.22%
Cn1c(=O)c2c(nc(CN3CCOCC3)n2Cc2ccccc2)n(C)c1=O,–,2.12%
Cc1ccc(Nc2c3c(nc4ccccc24)CCC3)cc1,–,-80.9%
COCCN(Cc1ccccc1)C(=O)Cc1ccc(S(=O)(=O)N2CCOCC2)s1,–,0.153%
COC(=O)C1=C(c2cccc(OCc3ccccc3)c2)C[C@@H]2CC[C@H]1N2C(=O)NNCc1ccccc1,–,-21.4%
CC(=O)NCc1ccc(-c2csc(NC(=O)CCCc3nc4ccccc4c(=O)[nH]3)n2)cc1,–,-4.47%
O=C(CSc1nc2cc3c(cc2c(=O)n1CCC1=CCCCC1)OCO3)NCc1ccco1,–,5.78%
CCOC(=O)c1ccccc1C(=O)N1CCOCCOCCOCC1,–,6.73%
CC(=O)Nc1ccc(Nc2c3ccccc3nc3ccccc23)cc1,7.08 µM (active),–
COc1cccc(NC(=O)c2nn(C34CC5CC(CC(C5)C3)C4)cc2[N+](=O)[O-])c1,31.6 µM (active),–
Cc1cccc(Cn2c(N3CCN(c4ccccc4)CC3)nc3c2c(=O)n(C)c(=O)n3C)c1,14.1 µM (active),–
O=C1/C(=C\c2ccsc2)NC(=S)N1c1ccccc1,11.2 µM (active),–
OC(CNCC1CCCO1)Cn1c2ccc(Br)cc2c2cc(Br)ccc21 (centres undefined),35.5 µM (active),–
COc1ccc(C(=O)N2CC3(C)CC2CC(C)(C)C3)cc1OC (centres undefined),–,-1.53%
CC1(C)CC2CC(C)(CN2c2ncnc3ccc(Br)cc23)C1 (centres undefined),10 µM (active),–
C=CCn1c(SCC(=O)NCCCO)nc2sc3c(c2c1=O)CCC3,–,-6.08%

SMILES,Potency,"activity change, negative = inhibition"
CCOc1ccc(NC(=O)c2ccc(NC(=O)CN3C(=O)C(=O)N(CC(C)C)C3=O)cc2)cc1,–,-8.34%
C=CCn1c(CSc2nc3ccccc3s2)nnc1SCC(=O)NCc1ccco1,inactive,–
O=C1N/C(=C/c2cccn2-c2ccccc2)C(=O)N1c1cccc(Cl)c1,–,0.25%
CN(C(=O)CSc1nnc(C2CC2)n1C)C1CCCc2ccccc21 (centres undefined),–,14.8%
COc1ccc(S(=O)(=O)N(C)C[C@@H]2Oc3ccc(NS(=O)(=O)c4cn(C)cn4)cc3C(=O)N([C@@H](C)CO)C[C@@H]2C)cc1,–,10.5%
C=CCN1C=C(C(=O)c2ccccc2)C(=O)CC1,–,39%
O=C(Nc1ccon1)c1nc[nH]c1C(=O)NCc1ccccc1,–,-2.4%
CC(C)(C)Nc1nc(-c2ccccn2)nc2ccccc12,4.47 µM (active),–
CC(=O)OC1C2(CC3N4C(=O)C5(CO)SSC4(CC31O)C(=O)N5C)OC(C)C(C)(C)C2=O (centres undefined),0.562 µM (active),–
COc1ccc(/C=N/NC(=O)c2cc(-c3cccc(C)c3)nc3ccccc23)cc1O,–,-28.4%
CC(Oc1cccc(Cl)c1)C(=O)Nc1ccc(S(=O)(=O)Nc2ncccn2)cc1 (centres undefined),–,14.9%
CCn1c(=S)[nH]c2cc(S(=O)(=O)N3CCOCC3)ccc21,–,7.96%
O=C(COC(=O)COc1cccc(F)c1)NCC1CCCCC1,–,28.3%
COc1cccc(NC(=O)COc2cccnc2[N+](=O)[O-])c1,–,-4.63%
Cc1noc(C)c1C(=O)N1CCOCC1,–,-3.5%
Cc1nc2ccccc2c(C(=O)O)c1-c1ccccn1,–,9.5%
C=C(C)Cn1c(SCC(=O)NCc2ccco2)nc2sc3c(c2c1=O)CCC3,8.91 µM (active),–
COc1ccc(S(=O)(=O)N(C)CC(=O)NCCCN2CCOCC2)cc1Cl,–,1.4%
COc1ccc(C(=O)NCCCN2CCOCC2)cc1Br,–,5.73%
C[C@H](NS(=O)(=O)c1ccc(Cl)cc1)C(=O)OCC(=O)N1CCOCC1,–,9.77%
COc1ccccc1C(=O)N1CC2(C)CC1CC(C)(C)C2 (centres undefined),–,-12.3%
CC(O)C(NS(=O)(=O)c1ccc(Cl)cc1)C(=O)OCc1cc([N+](=O)[O-])cc2c1OCOC2 (centres undefined),10 µM (active),–

SMILES,Potency,"activity change, negative = inhibition"
Cn1c(CC(=O)NNC(=O)c2ccccc2F)nc2ccccc21,–,8.68%
Nc1ccccc1SCc1cc([N+](=O)[O-])cc2c1OCOC2,–,-22.1%
CC(NS(=O)(=O)c1ccc(Br)cc1)C(=O)NCC1CCCO1 (centres undefined),–,-15.1%
CN(C)c1ccc(/C=C2\NC(=S)N(Cc3ccccc3)C2=O)cc1,–,-24.6%
COc1cccc(NC(=O)c2ccc(Cn3cc([N+](=O)[O-])cn3)o2)c1,–,-3.39%
O=C(CSc1nc2ccc(Nc3nc(N4CCOCC4)nc(N4CCOCC4)n3)cc2s1)NCc1ccco1,5.01 µM (active),–
O=C(COC(=O)CCCN1C(=O)c2cccc3cccc(c23)C1=O)NC1CCS(=O)(=O)C1 (centres undefined),–,10.7%
CCN(c1ccccc1)S(=O)(=O)c1ccc(C(=O)Nc2ccccc2OC)cc1,–,-15.4%
O=C(NCCC(=O)N1O[C@@H]2C=C[C@H]1C2)OCC1c2ccccc2-c2ccccc21,–,-5.37%
O=C1CC[C@@H]2CC3(C[C@@H]4CCN1[C@H]24)Nc1cc([N+](=O)[O-])ccc1NC3=NC1CCCCC1 (some centres undefined),–,22.9%
COC(=O)C(C)Sc1nc2c(c(=O)n(C)c(=O)n2C)n1Cc1cccc(C)c1 (centres undefined),inactive,–
Cc1cccc(NS(=O)(=O)c2ccc(C)c(C(=O)NCc3cccnc3)c2)c1,–,2.68%
COC(=O)C1=C(c2ccc(F)cc2OCc2ccccc2)C[C@@H]2CC[C@H]1N2C(=O)NCc1ccc2[nH]ccc2c1,–,-27.8%
O=C(Cn1cnc2c(OCc3ccccc3)ncnc21)NCc1nc2ccccc2[nH]1,–,-17.2%
Cc1cc(Br)ccc1NC(=O)CN(C)C(=O)CN1C(=O)NC2(CCCC2)C1=O,–,-8.88%
O=S(=O)(NCCCc1ccccc1)c1ccc(Br)cc1,–,16.7%
COc1ccc(-c2ccc(CNCCCN3CCOCC3)o2)cc1Cl,11.2 µM (active),–
c1ccc(-c2noc(-c3cccs3)n2)nc1,–,12.5%
CC(C)c1ccc(S(=O)(=O)N2CCN(C(C)C(=O)NC3CCCC3)CC2)cc1 (centres undefined),–,-12.7%
COC(=O)C1=C(c2ccccc2OCc2ccccc2)C[C@@H]2CC[C@H]1N2C(=O)NCc1ccc(OC)cc1,11.2 µM (active),–
